Test results from PubChem BioAssay (NCATS).
Records with an inconclusive call do not appear. Calls of active or inactive are those of the source. Calls follow the shape of the dose curve; as a rule, active = well fitted curve in the direction sought with a large enough effect; inconclusive = small, poorly fitted or top-dose-only effect, or another doubt; inactive = no such curve, though single readings can be large; an effect the other way counts as inactive or inconclusive.

Assays:
[1] = qHTS of pediatric cancer cell lines to identify multiple opportunities for drug repurposing: Primary screen for NB-EBc1 cells (AID 1347095)
Summary of the method: (§1)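 Plated cells (500-1,000 per well, growth media) were allowed to settle for 5 hours, treated with compound dilutions for 48 hours, then lysed with CellTiter-Glo for 15 min at room temperature before luminescence reading.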

[2] = qHTS of pediatric cancer cell lines to identify multiple opportunities for drug repurposing: Primary screen for U-2 OS cells (AID 1347096); also: nearly all actives have a fitted effect of over 50% in size
Summary of the method: (§2)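 Viability after 48 h compound treatment at 37C, 500-1,000 cells/well, read as ATP luminescence with CellTiter-Glo. Primary screens used 11-point (MIPE, 0.78 nM-46 µM) or 8-point (NPC, 0.59 nM-46 µM) final concentrations; follow-up screens used 11-point dilutions.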

[3] = qHTS of pediatric cancer cell lines to identify multiple opportunities for drug repurposing: Primary screen for Saos-2 cells (AID 1347097); also: nearly all actives have a fitted effect of over 40% in size
Summary of the method: as §1

[4] = qHTS of pediatric cancer cell lines to identify multiple opportunities for drug repurposing: Primary screen for SK-N-SH cells (AID 1347098);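 also: DMSO served as neutral control and bortezomib at 2.3 µM as positive control; nearly all actives have a fitted effect of over 65% in size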
Summary of the method: (§3)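 Cells (500-1,000/well) rested 5 h, then received compounds for 48 h; metabolically active cells were measured by CellTiter-Glo luminescence. Final concentrations spanned up to 46 µM (MIPE, 11-point) or 0.59 nM-46 µM (NPC, 8-point) in primary screens, 11-point in follow-ups.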

[5] = qHTS of pediatric cancer cell lines to identify multiple opportunities for drug repurposing: Primary screen for NB1643 cells (AID 1347099); also: nearly all actives have a fitted effect of over 50% in size
Summary of the method: as §1

[6] = qHTS of pediatric cancer cell lines to identify multiple opportunities for drug repurposing: Primary screen for LAN-5 cells (AID 1347100)
Summary of the method: as §2

[7] = qHTS of pediatric cancer cell lines to identify multiple opportunities for drug repurposing: Primary screen for BT-12 cells (AID 1347101); also: nearly all actives have a fitted effect of over 25% in size
Summary of the method: as §3

[8] = qHTS of pediatric cancer cell lines to identify multiple opportunities for drug repurposing: Primary screen for Rh18 cells (AID 1347102); also: nearly all actives have a fitted effect of over 65% in size
Summary of the method: as §2

[9] = qHTS of pediatric cancer cell lines to identify multiple opportunities for drug repurposing: Primary screen for OHS-50 cells (AID 1347103); also: nearly all actives have a fitted effect of over 40% in size
Summary of the method: as §3

[10] = qHTS of pediatric cancer cell lines to identify multiple opportunities for drug repurposing: Primary screen for RD cells (AID 1347104); also: nearly all actives have a fitted effect of over 55% in size
Summary of the method: as §1

[11] = qHTS of pediatric cancer cell lines to identify multiple opportunities for drug repurposing: Primary screen for MG 63 (6-TG R) cells (AID 1347105); also: nearly all actives have a fitted effect of over 50% in size
Summary of the method: as §1

[12] = qHTS of pediatric cancer cell lines to identify multiple opportunities for drug repurposing: Primary screen for control Hh wild type fibroblast cells (AID 1347106);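 also: series mostly up to about 46 µM; a drop in luminescence marks cytotoxicity and a rise apparent proliferation; nearly all actives have a fitted effect of over 55% in size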
Summary of the method: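 Cells (500-1,000/well) in growth media were settled 5 h at 37 degrees C, then given compounds for 48 h. Viability was read as CellTiter-Glo luminescence. Primary runs used MIPE at 11 points (0.78 nM-46 µM) and NPC at 8 points (0.59 nM-46 µM); follow-ups used 11 points.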

[13] = qHTS of pediatric cancer cell lines to identify multiple opportunities for drug repurposing: Primary screen for Rh30 cells (AID 1347107); also: series mostly up to about 46 µM; nearly all actives have a fitted effect of over 75% in size
Summary of the method: as §2

[14] = qHTS of pediatric cancer cell lines to identify multiple opportunities for drug repurposing: Primary screen for Rh41 cells (AID 1347108);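 also: series mostly up to about 46 µM; luminescence drop marks cytotoxic hits; nearly all actives have a fitted effect of over 70% in size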
Summary of the method: as §1

Measured: Potency

CCN[C@H]1C[C@H](C)S(=O)(=O)c2sc(S(N)(=O)=O)cc21
inactive: [1] | [2] | [3] | [4] | [5] | [6] | [7] | [8] | [9] | [10] | [11] | [12] | [13] | [14]

CCN1CCCC1CNC(=O)c1cc(S(N)(=O)=O)ccc1OC (stereo not given)
inactive: [1] | [2] | [3] | [4] | [5] | [6] | [7] | [8] | [9] | [10] | [11] | [12] | [13] | [14]

CCCOc1ccc(C(=O)OCCN(CC)CC)cc1N
inactive: [1] | [2] | [3] | [4] | [5] | [6] | [7] | [8] | [9] | [10] | [11] | [12] | [13] | [14]

CCOC(=O)c1ccc(OC(=O)CCCCCN=C(N)N)cc1
inactive: [1] | [2] | [3] | [4] | [5] | [6] | [7] | [8] | [9] | [10] | [11] | [12] | [14]

CCCc1cc(C(N)=S)ccn1
inactive: [1] | [2] | [3] | [4] | [5] | [6] | [7] | [8] | [9] | [10] | [11] | [12] | [13] | [14]

CN1CCN(c2c(F)cc3c(=O)c(C(=O)O)cn(CCF)c3c2F)CC1
inactive: [1] | [2] | [3] | [4] | [5] | [6] | [7] | [8] | [9] | [10] | [11] | [12] | [13] | [14]

CN(C)CCc1c[nH]c2ccc(C[C@H]3COC(=O)N3)cc12
inactive: [1] | [2] | [3] | [4] | [5] | [6] | [7] | [8] | [9] | [10] | [11] | [12] | [13] | [14]

O=C(O)c1cn(C2CC2)c2cc(N3CCNCC3)c(F)cc2c1=O
inactive: [1] | [2] | [3] | [4] | [5] | [6] | [7] | [8] | [9] | [10] | [11] | [12] | [13] | [14]

COc1ncnc(NS(=O)(=O)c2ccc(N)cc2)c1OC
inactive: [1] | [2] | [3] | [4] | [5] | [6] | [7] | [8] | [9] | [10] | [11] | [12] | [13] | [14]

CC1(C)[C@H](C(=O)O)N2C(=O)C[C@H]2S1(=O)=O
inactive: [1] | [2] | [3] | [4] | [5] | [6] | [7] | [8] | [9] | [10] | [11] | [12] | [13] | [14]

NC(=O)N1c2ccccc2CC(=O)c2ccccc21
inactive: [1] | [2] | [3] | [4] | [5] | [6] | [7] | [8] | [9] | [10] | [11] | [12] | [13] | [14]

COc1c(N2CCNC(C)C2)c(F)cc2c(=O)c(C(=O)O)cn(C3CC3)c12 (stereo not given)
inactive: [1] | [2] | [3] | [4] | [5] | [6] | [7] | [8] | [9] | [10] | [11] | [12] | [13] | [14]

Nc1ccc(S(=O)(=O)Nc2ccccn2)cc1
inactive: [1] | [2] | [3] | [4] | [5] | [6] | [7] | [8] | [9] | [10] | [11] | [12] | [14]

CCOCC(O)COc1ccc(NC(=O)CC[S+](C)C)cc1 (stereo not given)
inactive: [1] | [2] | [3] | [4] | [5] | [6] | [7] | [8] | [9] | [10] | [11] | [12] | [14]

COc1cc(NS(=O)(=O)c2ccc(N)cc2)nc(OC)n1
inactive: [1] | [2] | [3] | [4] | [5] | [6] | [7] | [8] | [9] | [10] | [11] | [12] | [13] | [14]

COc1ccc2c(c1)c(CC(=O)OCC(=O)O)c(C)n2C(=O)c1ccc(Cl)cc1
inactive: [1] | [2] | [3] | [4] | [5] | [6] | [7] | [8] | [9] | [10] | [11] | [12] | [13]
